Consider twelve molecules from PubChem BioAssay (NCI).

Molecules are shown by their SMILES. Compounds without any hit were thinned out: in the full panel of roughly 83,000, 20% have a hit.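 Method: cells in 96-well plates; compound added at one concentration; 48 h incubation; percent growth measured; values under 10 scored active.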 A number with no mark means an inactive call. The source made the active and inactive calls.

Some test systems named below: SK-MEL-2 melanoma; EKVX NSCLC; SN12C renal; UO-31 renal; TK-10 renal; ACHN renal; CAKI-1 renal; A498 renal; CCRF-CEM leukemia; MOLT-4 leukemia.
Holding throughout (test): NCI-60 one-dose screen, 48 h (100 = growth as untreated, 0 = no growth, -100 = all killed)
Settings in all cases: 10 µM unless noted

On to `Cc1ccc(NC(=O)Cn2c(Br)nc3c2c(=O)n(C)c(=O)n3C)cc1`, for which the growth in the experiment on SK-MEL-2 melanoma is 84.9%; in the experiment with EKVX NSCLC it was 55.5%; in the experiment on SN12C renal, -30% (active); in the experiment on UO-31 renal it was 14.1%; in the experiment on TK-10 renal it was 9.94% (active); in the experiment on ACHN renal, -66.6% (active). In addition, the growth was 53% with CAKI-1 renal, -6.02% (active) with A498 renal, 40.7% with CCRF-CEM leukemia and 58.8% with MOLT-4 leukemia.
Take `Cc1ccc(C=C2C(=O)NC(=O)NC2=O)cc1`: the growth in the experiment with SK-MEL-2 melanoma was 104%; with EKVX NSCLC, 101%; in the experiment on SN12C renal it was 99.2%; with UO-31 renal it was 89.9%; in the experiment on TK-10 renal, 97.8%; in the experiment on ACHN renal it was 110%. The growth is 100% in the experiment with CAKI-1 renal, 105% with A498 renal, 103% with CCRF-CEM leukemia and 95.1% in the experiment with MOLT-4 leukemia.
Take `C/C(=N\O)c1ccc(NC(=O)CSc2nnc(-c3cc(-c4ccc(S(C)(=O)=O)cc4)nc4ccccc34)n2-c2ccccc2)cc1`: the growth in the experiment on SK-MEL-2 melanoma is 100%; with EKVX NSCLC, 84.7%; with SN12C renal, 89.2%; with UO-31 renal it was 65.2%; in the experiment with TK-10 renal it was 107%; in the experiment with ACHN renal it was 90.8%. Moreover, the growth in the experiment with CAKI-1 renal is 73.8%; in the experiment with A498 renal, 53.1%; in the experiment on CCRF-CEM leukemia, 68.2%; in the experiment with MOLT-4 leukemia, 57.9%.
With `COc1cc2nc3sc(C(=O)Nc4ccc(C(=O)OC(C)C)cc4)c(C(=O)Nc4ccc(Cl)cc4C)n3c(=O)c2cc1OC`, the growth was 110% with SK-MEL-2 melanoma; 77.2% with EKVX NSCLC; 102% with SN12C renal; -5.58% (active) with UO-31 renal; 6.58% (active) in the experiment on TK-10 renal; 97% with ACHN renal. The growth is 42.7% in the experiment with CAKI-1 renal, 56.7% in the experiment on A498 renal, 23.6% with CCRF-CEM leukemia and 52.8% with MOLT-4 leukemia.
Consider `C=C(CNCCO)[C@@H]1CC[C@]2(CO)CC[C@]3(C)[C@H](CC[C@@H]4[C@@]5(C)CCC(N)C(C)(C)[C@@H]5CC[C@]43C)[C@@H]12` (stereo not given in full), for which the growth with SK-MEL-2 melanoma is -29.2% (active); with EKVX NSCLC, 72%; in the experiment with SN12C renal, 71.7%; in the experiment on UO-31 renal, 81.7%; in the experiment on TK-10 renal it was 68.9%; with ACHN renal, 97.5%. In addition, the growth was 54.1% in the experiment with CAKI-1 renal, 81.7% with A498 renal, 1.11% (active) in the experiment with CCRF-CEM leukemia and 8.81% (active) with MOLT-4 leukemia.
In the case of `COc1cc(Cl)c(C)cc1NC(=O)c1cc2ccccc2cc1O`, the growth in the experiment with SK-MEL-2 melanoma was -33.1% (active); in the experiment with EKVX NSCLC it was 0.938% (active); in the experiment on SN12C renal, 8.39% (active); with UO-31 renal, 0.513% (active); in the experiment on TK-10 renal it was 6.75% (active); with ACHN renal, 4.34% (active). Moreover, the growth with CAKI-1 renal was -12.7% (active); in the experiment on A498 renal, -9.59% (active); in the experiment with CCRF-CEM leukemia it was 7.39% (active); in the experiment with MOLT-4 leukemia, 17.5%.
Consider `S=c1nc2oc(-c3ccccc3)c(-c3ccccc3)c2c(/N=C\c2ccco2)[nH]1`, for which the growth was 92.1% in the experiment on SK-MEL-2 melanoma; 95.7% in the experiment with EKVX NSCLC; 99.1% in the experiment on SN12C renal; 81.2% with UO-31 renal; 99.6% with TK-10 renal; 93.8% in the experiment with ACHN renal. Further, the growth in the experiment with CAKI-1 renal was 92.3%; in the experiment with A498 renal, 101%; in the experiment on CCRF-CEM leukemia, 108%; in the experiment with MOLT-4 leukemia, 84%.
For `Cc1nnc(-c2ccc3c(c2)nc(/C=C/c2ccccc2)n3C2CCCCC2)o1`, the growth in the experiment with SK-MEL-2 melanoma was 82%; in the experiment on EKVX NSCLC, 86.8%; in the experiment on SN12C renal, 90.1%; in the experiment on UO-31 renal it was 58.2%; in the experiment with TK-10 renal, 104%; in the experiment on ACHN renal, 54.7%. Besides, the growth was 112% with CAKI-1 renal, 97.8% with A498 renal, 53.8% in the experiment with CCRF-CEM leukemia and 43.4% in the experiment on MOLT-4 leukemia.
Turning to `CC(=O)OC(c1ccccc1)C1CCOC1=O` (stereo not given), the growth in the experiment on SK-MEL-2 melanoma is 96.5%; with EKVX NSCLC, 78.8%; in the experiment with SN12C renal, 102%; in the experiment on UO-31 renal it was -82.3% (active); in the experiment with TK-10 renal, 92.4%; in the experiment with ACHN renal, 96.5%. In addition, the growth was 75.2% in the experiment with CAKI-1 renal, 98.7% in the experiment with A498 renal, 109% in the experiment on CCRF-CEM leukemia and 82.8% in the experiment with MOLT-4 leukemia.
As for `CC(=O)O[C@H]1C[C@@H]2C(C)(C)C(=O)CC[C@@]2(C)c2ccc(C(C)C)cc21`, the growth in the experiment on SK-MEL-2 melanoma was 109%; in the experiment on EKVX NSCLC, 99.3%; in the experiment on SN12C renal it was 107%; with UO-31 renal, 91.8%; in the experiment on TK-10 renal, 97.2%; in the experiment on ACHN renal it was 107%. The growth with CAKI-1 renal is 89.6%; in the experiment on A498 renal, 100%; in the experiment on CCRF-CEM leukemia, 108%; in the experiment with MOLT-4 leukemia, 108%.
Take `Cc1ccc(CNc2c3ccccc3nc3ccccc23)cc1`: the growth is 42.7% with SK-MEL-2 melanoma; 37.9% with EKVX NSCLC; 24.9% in the experiment on SN12C renal; 12% with UO-31 renal; 35.8% in the experiment with TK-10 renal; 14% in the experiment on ACHN renal. Moreover, the growth in the experiment on CAKI-1 renal is 18.6%; with A498 renal, 7.64% (active); in the experiment with CCRF-CEM leukemia, 20.9%; with MOLT-4 leukemia it was 4.29% (active).
For the molecule `O=C1NC(=O)/C(=C/c2c(-c3ccccc3)nc3sc(COc4ccccc4)nn23)S1`, the growth is 92.1% with SK-MEL-2 melanoma; 91.9% in the experiment on EKVX NSCLC; 102% in the experiment on SN12C renal; 84.7% in the experiment on UO-31 renal; 108% in the experiment with TK-10 renal; 98.3% in the experiment on ACHN renal. For the same molecule, the growth was 98% in the experiment with CAKI-1 renal, 78.7% with A498 renal, 98.3% in the experiment with CCRF-CEM leukemia and 96.1% in the experiment with MOLT-4 leukemia.
